The source of these data is the supplement of paper PMC3545927.

The target in the experiment is furin, P09958. As to the kind of experiment: furin cleavage Z-score vs untreated control; higher = more cleavage, active = 3.5 or more, inactive = 1 or less, 8 variable residues between constant flanks. The gist of the method: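 Read counts from sequencing released DNA gave abundance for each bead-bound 8-mer peptide–cDNA fusion cut by purified furin over 7.5, 15 or 30 min. The cleavage Z-score compares log counts with furin-free reactions after lowess adjustment and median absolute deviation scaling.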

The list shows a part of the results. The true hit rate is not given.
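Note: purified furin at 1:10 enzyme:substrate in 50 mM HEPES pH 7.5.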

furin, P09958, sequence (P09958 whole entry, the tested form may be a part): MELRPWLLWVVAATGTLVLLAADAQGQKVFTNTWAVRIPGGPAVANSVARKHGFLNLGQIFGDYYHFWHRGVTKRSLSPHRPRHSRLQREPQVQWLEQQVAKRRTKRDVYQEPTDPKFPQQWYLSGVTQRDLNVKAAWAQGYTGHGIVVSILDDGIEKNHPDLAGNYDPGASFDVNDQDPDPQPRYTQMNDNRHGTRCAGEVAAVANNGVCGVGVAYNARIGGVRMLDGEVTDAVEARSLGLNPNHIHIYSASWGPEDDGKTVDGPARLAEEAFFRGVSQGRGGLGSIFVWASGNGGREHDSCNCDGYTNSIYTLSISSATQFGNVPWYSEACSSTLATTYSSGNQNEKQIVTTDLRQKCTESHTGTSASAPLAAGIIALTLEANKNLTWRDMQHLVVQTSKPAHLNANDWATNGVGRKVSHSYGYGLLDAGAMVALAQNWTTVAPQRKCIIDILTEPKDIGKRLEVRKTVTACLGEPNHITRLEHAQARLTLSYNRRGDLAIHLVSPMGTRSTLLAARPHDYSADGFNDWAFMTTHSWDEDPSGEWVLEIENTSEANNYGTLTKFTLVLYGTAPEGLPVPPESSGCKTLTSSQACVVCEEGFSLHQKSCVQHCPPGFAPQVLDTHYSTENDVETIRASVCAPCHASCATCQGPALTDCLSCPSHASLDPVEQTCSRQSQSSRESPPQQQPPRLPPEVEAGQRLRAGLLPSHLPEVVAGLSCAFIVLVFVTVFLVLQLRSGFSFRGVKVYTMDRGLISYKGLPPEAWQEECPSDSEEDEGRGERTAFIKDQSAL

CAEVVTYTWVAGNASASA [HC157]: the “furin cleavage Z-score” value was -1.14 (inactive) (7.5 min), -2.61 (inactive) (15 min) and -1.31 (inactive) (30 min).
The matching figures for CAVRRRVQRMAGNASASA [FS-1662]: 9.65 (active), 8.64 (active) and 6.99 (active).
On to CAVRRRAADQAGNASASA [FS-3143], for which the “furin cleavage Z-score” value is -0.697 (inactive) (7.5 min), 0.216 (inactive) (15 min) and 1.49 (30 min).
Take CAVRRRSVQQAGNASASA [FS-2856]: the “furin cleavage Z-score” value is 3.6 (active) (7.5 min), 4.13 (active) (15 min) and 4.51 (active) (30 min).
The corresponding values for CAGEGAVQWMAGNASASA [HC1115] are -1.9 (inactive), -0.502 (inactive) and -1.06 (inactive).
The corresponding values for CAVVARSVNGAGNASASA [FS-1816] are -0.0409 (inactive), 0.74 (inactive) and 1.63.
The corresponding values for CAASRCWVAMAGNASASA [HC278] are 1.39, -0.873 (inactive) and 1.5.
With CAEIPCHRPSAGNASASA [HC2324], the “furin cleavage Z-score” value was 1.27 (7.5 min), 0.0659 (inactive) (15 min) and -0.381 (inactive) (30 min).
The matching figures for CARRFRAALGAGNASASA [FS-3046]: -0.151 (inactive), -1.57 (inactive) and 1.09.
As for CALHQRVRRFAGNASASA [FS-820], the “furin cleavage Z-score” value is 8.84 (active) (7.5 min), 10.6 (active) (15 min) and 9.12 (active) (30 min).
The matching figures for CARRFRPRRFAGNASASA [FS-1072]: 9 (active), 10.6 (active) and 9.46 (active).
The corresponding values for CAPGQRVEFLAGNASASA [HC1469] are -0.0222 (inactive), -0.699 (inactive) and -1.16 (inactive).
For CARRFAQALPAGNASASA [HC1300], the “furin cleavage Z-score” value (7.5 min) is 0.481 (inactive), the “furin cleavage Z-score” value (15 min) was 1.31 and the “furin cleavage Z-score” value (30 min) is -0.76 (inactive).
The corresponding values for CALRTRPRRFAGNASASA [FS-58] are 10.2 (active), 12.6 (active) and 10.4 (active).
In the case of CARRFRPRRSAGNASASA [FS-1073], the “furin cleavage Z-score” value runs as follows: (7.5 min) 10.2 (active); (15 min) 9.93 (active); (30 min) 8.02 (active).
The matching figures for CATTPLSGSWAGNASASA [HC44]: -0.768 (inactive), -0.103 (inactive) and 0.0356 (inactive).
As for CASTPCSAHQAGNASASA [HC2582], the “furin cleavage Z-score” value is, setting by setting: (7.5 min) -0.092 (inactive); (15 min) -1.41 (inactive); (30 min) -0.516 (inactive).
The matching figures for CAMETKLITWAGNASASA [HC650]: -0.69 (inactive), -0.554 (inactive) and -0.78 (inactive).
As for CAISQAEAALAGNASASA [HC531], the “furin cleavage Z-score” value (7.5 min) was -1.47 (inactive), the “furin cleavage Z-score” value (15 min) is -0.433 (inactive) and the “furin cleavage Z-score” value (30 min) is -1.7 (inactive).
The matching figures for CAVVCCIMSYAGNASASA [HC105]: 1.49, 0.708 (inactive) and 1.08.
The corresponding values for CAYRGRHRRFAGNASASA [FS-152] are 5.94 (active), 6.27 (active) and 6.98 (active).
In the case of CAYRGRCRKSAGNASASA [FS-923], the “furin cleavage Z-score” value was 0.471 (inactive) (7.5 min), 1.55 (15 min) and 0.866 (inactive) (30 min).
The corresponding values for CAKLRRNRRSAGNASASA [FS-1221] are 5.36 (active), 6.08 (active) and 4.35 (active).
The corresponding values for CAHTQRNRRSAGNASASA [FS-799] are 11.3 (active), 12.6 (active) and 10.4 (active).
The corresponding values for CATAQGMKRSAGNASASA [FS-725] are 1.25, 1.19 and -0.124 (inactive).
For the sequence CATVSGFVSLAGNASASA [HC358], the “furin cleavage Z-score” value is, setting by setting: (7.5 min) 0.667 (inactive); (15 min) -0.762 (inactive); (30 min) 1.14.
The matching figures for CAEDEVPCHRAGNASASA [HC2451]: 1.14, 0.677 (inactive) and 1.09.
The matching figures for CAPLTRSKRDAGNASASA [FS-700]: 15 (active), 15 (active) and 10.2 (active).
The corresponding values for CANWAKVLVVAGNASASA [HC344] are 0.338 (inactive), -0.0162 (inactive) and 1.26.
Consider CAPRAKVKREAGNASASA [FS-281], for which the “furin cleavage Z-score” value runs as follows: (7.5 min) 11.8 (active); (15 min) 10.8 (active); (30 min) 7.73 (active).
The matching figures for CAGGGRSKRDAGNASASA [FS-997]: 12.9 (active), 11.9 (active) and 8.83 (active).
On to CAQGYKVLVLAGNASASA [HC784], for which the “furin cleavage Z-score” value was -0.106 (inactive) (7.5 min), -0.421 (inactive) (15 min) and -0.768 (inactive) (30 min).
The matching figures for CAPLTNSRGEAGNASASA [HC1503]: -0.174 (inactive), -0.452 (inactive) and 1.07.
In the case of CATRSRSERDAGNASASA [FS-884], the “furin cleavage Z-score” value runs as follows: (7.5 min) 2.38; (15 min) 3.17; (30 min) 0.745 (inactive).
The matching figures for CANRERSKRDAGNASASA [FS-182]: 13.6 (active), 14.6 (active) and 10.7 (active).
The corresponding values for CATRCHCGAEAGNASASA [HC1174] are -0.133 (inactive), -0.874 (inactive) and -0.744 (inactive).
The corresponding values for CAHDSPDAELAGNASASA [HC1270] are -0.658 (inactive), -0.493 (inactive) and -0.66 (inactive).
Consider CAVVCCSMCYAGNASASA [HC2080], for which the “furin cleavage Z-score” value was 0.362 (inactive) (7.5 min), -0.833 (inactive) (15 min) and 2.39 (30 min).
The corresponding values for CAKERRSKRDAGNASASA [FS-934] are 12.1 (active), 12.8 (active) and 8.75 (active).
Turning to CAPRALRKRDAGNASASA [FS-1603], the “furin cleavage Z-score” value by setting is: (7.5 min) 9.96 (active); (15 min) 9.61 (active); (30 min) 8.35 (active).
The corresponding values for CAREKKADRDAGNASASA [FS-2913] are 0.241 (inactive), -0.361 (inactive) and -1.01 (inactive).
The matching figures for CAQEVRSKRDAGNASASA [FS-622]: 14.6 (active), 15.6 (active) and 10.9 (active).
The matching figures for CAQWHLSKRDAGNASASA [FS-485]: 0.736 (inactive), 2.32 and 1.82.
